Screens from PubChem.
Only a selection was taken, and hits are over-represented in it overall.
ROC1-CUL1 inh: inhibitors of human ROC1-CUL1 ubiquitin ligase activity | in vitro K48 di-Ub FRET, acceptor:donor ratio, 45 min | E3 ubiquitin-protein ligase RBX1 (Homo sapiens) + Cullin-1 (Homo sapiens), P62877+Q13616 | AID 1347404, 2020 | actives 0.6% (n = 140,000) | inhibition, % at 10 µM; in the data active = inhibition above about 25%
* hit, by the source's call.

SMILES	ROC1-CUL1 inh
COc1cccc(CN2CCC(C(Cc3ccccc3Cl)N(C)C(=O)c3ccco3)CC2)c1 (stereo unspecified)	2
COCCN1CCN(C(=O)CN2CCCC2=O)CC1	-3
Cn1c(=O)c2nc(Cl)n(C)c2n(C)c1=O	-3
Cc1c(CC(=O)NCc2ccon2)c2c(n1CCc1ccccc1)CCCC2=O	29*
CC(=O)Oc1ccccc1C(=O)Oc1ccccc1	-5
CCOc1cc(/C=C2/C(=O)NN(c3ccc(C(=O)OC)cc3)C2=O)cc(Br)c1OC(C)=O	19
Cc1[nH]ncc1CS(=O)(=O)c1ccccc1	3
COc1ccc(CN2C(=O)O[C@@H]3CN(Cc4ccc(C)s4)C[C@@H]32)cc1OC	1
CC(C)OCCCNC(=O)c1coc(CN2CCN(c3ncccn3)CC2)n1	-3
O=C(O)COc1ccc(Br)cc1Cl	-3
CCCCCC(=O)N1c2ccccc2C(C)(c2ccccc2)CC1(C)C (stereo unspecified)	7
O=C1N=c2ccccc2=C1c1sc(Nc2ccc(O)cc2)nc1O	32*
Cc1ccc(CNC2CC(C)(C)Cc3nc(N4CCOCC4)ncc32)s1 (stereo unspecified)	0
COc1cccc(NC(=O)C(C)c2ccc(-c3ccccc3)c(F)c2)c1 (stereo unspecified)	1
c1ccc(-c2cc3ccc4cccc2n43)cc1	-1
CC1=NN(c2ccccc2)C(=O)C1C(c1ccccc1C(=O)O)C1C(=O)N(c2ccccc2)N=C1C (stereo unspecified)	-3
C#CCOc1ccc(/C=C2\C(=O)N(c3ccc(S(N)(=O)=O)cc3)N=C2C(F)(F)F)cc1OCC	-1
CC1CCC(C(C)C)C(OCC(O)CN2CCc3ccccc3C2)C1 (stereo unspecified)	3
O=C(O)CSc1cc(NS(=O)(=O)c2ccccc2)c2ccccc2c1O	37*
COC(C(=O)Nc1ccnn1C1CCN(C(=O)C(=O)CC(C)C)CC1)c1ccccc1 (stereo unspecified)	1
COc1ccc(S(=O)(=O)N(C)C)cc1C(=O)O	-7
Cc1cc(C)n(Cc2nc(-c3c(C)ncc4c3CCN(CC3CC3)C4)no2)n1	37*
CCOC(=O)c1cc(-c2ccc(/C=C(\C#N)c3nc4ccc(C)cc4[nH]3)o2)ccc1Cl	-4
Cc1[nH]n(-c2ccccc2)c(=O)c1C(C[N+](=O)[O-])c1ccc(Cl)cc1 (stereo unspecified)	2
COc1ccc(/C=C(/S)C(=O)O)cc1	89*
SMILES	ROC1-CUL1 inh
CC(C)(C)c1ccc(C(=O)Oc2cccc(/C=C3\C(=N)N4N=C(c5ccco5)SC4=NC3=O)c2)cc1	96*
COc1ccc(C(=O)N=C(Cc2ccc(Br)cc2)c2nc3ccccc3[nH]2)cc1OC	-5
O=C1NN(c2ccc(I)cc2)C(=O)/C1=C\c1ccccc1	3
Cc1cc(C=C2C(=O)NC(=S)NC2=O)c(C)n1-c1sc2c(c1C(=O)Nc1ccccc1)CCCC2	-2
O=C1C(=C2SC3=C(SCCS3)S2)C(=O)c2c(F)cccc21	8
Cc1cc(-c2ccccc2)nn1-c1nc2ccccc2s1	-3
CCCN1C(=O)/C(=C/c2cc(-c3ccccc3)n(-c3ccc(C(=O)OCC)cc3)c2-c2ccccc2)C(=O)N(c2ccccc2)C1=S	18
COc1ccc(CC(=O)Nc2ccc(Cc3ccncc3)cc2)cc1	3
O=C1NN(c2ccc(Cl)c(Cl)c2)C(=O)/C1=C/c1ccc(Cl)cc1	78*
Cc1cc(O)ccc1NC(=O)c1ccc2c(c1)C(=O)N(Cc1cccnc1)C2=O	13
CCc1cccc(C)c1NC(=O)CN1CCN(c2ccccc2F)CC1	7
COc1ccc(C(=O)Oc2ccc(/C=c3/sc4n(c3=O)C(c3ccccc3Cl)C3=C(N=4)c4ccccc4CC3)cc2)cc1 (stereo unspecified)	-9
Cc1nc(N2CCc3ccccc32)nc2c1C(=O)CC(C)(C)C2	0
Cc1cc(/C=C2\C(=O)NC(=S)N(c3ccc(Cl)cc3)C2=O)c(C)n1-c1ccc(Cl)c(Cl)c1	-6
COc1ccc(-c2[nH]nc3c2C(c2ccoc2)C(C#N)C(=N)O3)cc1 (stereo unspecified)	-7
CC(Oc1ccccc1)C(=O)Nc1nc2ccccc2s1 (stereo unspecified)	3
O=C(c1ccc(Br)s1)N1CCN(c2ccc(F)cc2)CC1	6
O=C1/C(=C/c2ccco2)SC(=S)N1c1ccccc1Br	-4
CCOC(=O)N1CCN(c2nncc(-c3cc4ccccc4o3)n2)CC1	-10
Cc1nc(C2CCCNC2)cc(N2CCCOCC2)n1 (stereo unspecified)	6
CCOC(=O)c1c(C)nc2cc(C(=O)O)nn2c1C	-3
CC(=O)c1coc2c1C(=O)c1ccccc1C2=O	34*
COc1ccc(C(=O)CSc2nc(-c3cccs3)cc(-c3ccccc3OC)c2C#N)cc1	7
O=C1C=C(N2CCc3ccccc32)c2ccccc2C1=O	77*
Cc1ccc2c(c1)C(=O)/C(=C/c1cccs1)CO2	73*
SMILES	ROC1-CUL1 inh
CCN=C1CC=CC=C(C(=O)/C=C/c2cccc(Cl)c2)C1=O	7
CC1=NN(c2ccc(Cl)c(Cl)c2)C(=O)/C1=C/c1ccc(C)cc1	-8
O=C(CN1CCOCC1)Nc1nc(-c2ccc(C3CCCCC3)cc2)cs1	2
COCCn1cnc2cc(NC(=O)C3CCCCC3)cc(C(=O)N3CCC(c4ccccc4)CC3)c21	-5
COc1ccc(-c2cc(=O)n(-c3ccccc3)[nH]2)cc1OC	1
COc1ccc2c(c1)Cc1sc(NC(=O)c3ccccc3C)nc1-2	32*
O=C(O)c1ccc(-c2ccc(/C=C3\SC(=O)N(CC(=O)N4CCOCC4)C3=O)o2)cc1Cl	-1
CCN1C(=O)S/C(=C/c2ccc(-c3cc(C(=O)O)ccc3C)o2)C1=O	0
O=C1c2ccccc2COC12OCc1ccccc12 (stereo unspecified)	-8
COc1cc(/C=C2\C(=O)NN(c3ccccc3)C2=O)cc(Br)c1OCCCOc1ccc(C)cc1	11
C=CCOc1ccc(/C=C2\C(=O)NN(c3ccc(Cl)cc3)C2=O)cc1OC	-10
COc1cc(/C=C2/C(=O)NN(c3ccc(C)c(Cl)c3)C2=O)ccc1OCc1ccccc1	1
Cn1c(NCCN)nc2c1c(=O)n(Cc1ccccc1)c(=O)n2C	-2
Cn1cccc1/C=N/Nc1nncc(-c2ccccc2)n1	4
CCOC(=O)c1c(C)sc(-c2c(-c3ccc4c(c3)OCCO4)[nH]c3c2c(=O)n(C)c(=O)n3C)c1O	33*
Cc1ccc(C(=O)O)cc1-c1ccc(/C=C2\SC(=O)N(Cc3ccccc3F)C2=O)o1	50*
O=S(=O)(c1ccccc1)C1ON(c2ccccc2)C(c2ccccc2)C1c1ccccc1 (stereo unspecified)	2
CCN(CC)c1ccc(/C=C2\SC(=S)N(N)C2=O)cc1	55*
CC(C)C(=O)NC(C)C1CCCO1 (stereo unspecified)	1
CN(C)c1ccc(C(=Nc2ccccc2)N/N=C/c2ccc(Cl)cc2)cc1	-2
C=CCN1C(=O)S/C(=C/c2ccc(-c3cc(C(=O)O)ccc3C)o2)C1=O	7
